About 580 (24%) of roughly 2,400 compounds were called active. Not all results are given here. Values without a mark were called inactive.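 The calls were made as follows: active = activity change at or above the mean plus 3 SD of buffer wells without dofetilide, per plate; inactive = the rest.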

Chain of Potassium voltage-gated channel subfamily KQT member 2 (Rattus norvegicus) (O88943 whole entry, looked up): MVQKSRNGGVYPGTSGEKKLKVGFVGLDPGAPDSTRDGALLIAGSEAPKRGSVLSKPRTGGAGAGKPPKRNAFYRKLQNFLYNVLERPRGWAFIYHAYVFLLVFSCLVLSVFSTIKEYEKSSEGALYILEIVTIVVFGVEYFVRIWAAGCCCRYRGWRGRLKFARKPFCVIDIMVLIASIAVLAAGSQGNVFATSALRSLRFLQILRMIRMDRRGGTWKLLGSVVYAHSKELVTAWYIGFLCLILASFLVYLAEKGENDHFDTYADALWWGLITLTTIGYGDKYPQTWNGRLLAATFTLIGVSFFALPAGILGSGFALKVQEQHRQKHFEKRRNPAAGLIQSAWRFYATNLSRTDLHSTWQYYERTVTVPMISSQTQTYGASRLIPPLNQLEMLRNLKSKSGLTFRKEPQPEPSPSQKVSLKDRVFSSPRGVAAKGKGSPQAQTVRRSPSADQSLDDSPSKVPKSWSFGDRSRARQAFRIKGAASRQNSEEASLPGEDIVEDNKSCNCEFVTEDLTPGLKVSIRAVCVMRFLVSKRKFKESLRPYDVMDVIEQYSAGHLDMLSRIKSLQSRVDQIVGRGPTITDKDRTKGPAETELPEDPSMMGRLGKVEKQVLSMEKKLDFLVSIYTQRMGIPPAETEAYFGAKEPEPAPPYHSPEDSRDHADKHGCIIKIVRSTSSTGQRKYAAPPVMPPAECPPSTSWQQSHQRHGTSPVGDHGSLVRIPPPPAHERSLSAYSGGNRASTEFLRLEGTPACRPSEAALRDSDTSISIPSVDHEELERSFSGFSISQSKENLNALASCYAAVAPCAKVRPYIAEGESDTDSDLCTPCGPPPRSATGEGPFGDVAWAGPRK

The assay has as its target Potassium voltage-gated channel subfamily KQT member 2 (Rattus norvegicus) (UniProt O88943). Nature of the assay: rat KCNQ2 channel activation by compounds alone, confirmation, counter-screen for hERG block protector project, cell-based, CHO, FluxOR thallium flux (AID 1942).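 Also: normalized value minus buffer-control mean plus three SD of buffer wells.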 The note with it: CHO-KCNQ2 cells, FluxOR thallium flux fluorescence; at 10 µM; stronger effect = higher value.
Take `CCCCn1nnc(NC(=O)c2ccc(-c3cccc([N+](=O)[O-])c3)o2)n1`: the activity change, less the hit threshold is -21.1%.
To `CCOc1ccc(C(=O)N(CN2CCCC2=O)c2ccc(C)cc2)cc1` belongs 21.8% (active); to `O=C(Nc1ccc(Oc2cccnc2)cc1)c1cccc([N+](=O)[O-])c1`, -14.1%; to `Cc1ccc(C)c(NC(=S)c2nc3ccccc3s2)c1`, -7.6%.
On to `O=C1CSC(=S)N1/N=C/c1cc(Br)ccc1O`, for which the activity change, less the hit threshold is -6.3%.
`CC(NC(=O)NC1CCCCC1)c1ccc2c(c1)OCO2` (centres undefined): the activity change, less the hit threshold is 51% (active).
Consider `CC12CCC(C/C1=N\N=C1\NC(=O)/C(=C\c3ccc(Cl)cc3)S1)C2(C)C` (centres undefined), for which the activity change, less the hit threshold was 4.4% (active).
`O=C(c1csc(Nc2ccccc2Cl)n1)N1CCCC1`: the activity change, less the hit threshold was -14.5%.
With `CCOC(=O)c1nnn(CC(=O)Nc2cccc(F)c2)c1C(=O)OCC`, the activity change, less the hit threshold is -9.5%.
Consider `CN1CCN(c2nnc(-c3cccs3)c3ccccc23)CC1`, for which the activity change, less the hit threshold was -26.6%.
As for `CCOC(=O)c1cccc(C(=O)Nc2nc3ccc(OC)cc3s2)n1`, the activity change, less the hit threshold was -15.8%.
For the compound `Cc1cc(C)n(-c2nc(NCCCN(C)C)c3c4c(sc3n2)CCCC4)n1`, the activity change, less the hit threshold was -15.9%.
With `CC(C)(C)c1cc(CCC(=O)NCc2ccncc2)cc(C(C)(C)C)c1O`, the activity change, less the hit threshold is -15.7%.
Consider `CCOc1ccc(NC(=O)CS(=O)CC(=O)NC2CCCc3ccccc32)cc1` (centres undefined), for which the activity change, less the hit threshold was -13.6%.
For the compound `COc1ccc(N2C(=O)CCC(C(=O)O)C2c2ccc(F)cc2)cc1` (centres undefined), the activity change, less the hit threshold is -16.9%.
With `Cc1ccc(S(=O)(=O)n2cnc3ccccc32)c(C)c1`, the activity change, less the hit threshold was -9%.
In the case of `O=C(NCc1cccc(Cl)c1)c1ccncc1`, the activity change, less the hit threshold was -23.6%.
As for `COCCCn1c(=S)[nH]c2c(sc3ccccc32)c1=O`, the activity change, less the hit threshold is -11.4%.
To `CCN(CC)c1ccc(NC(=S)NC(=O)c2ccco2)cc1` belongs 35.9% (active); to `O=C(CNCC1CCCO1)N1CCCCCC1` (centres undefined), -15.5%.
On to `CCOc1cc(N2CCOCC2)c(OCC)cc1NC(=O)CCC1CCCC1`, for which the activity change, less the hit threshold was 75.8% (active).
On to `Cc1ccc(Nc2cc(C)nn2-c2nc(C)cc(=O)[nH]2)cc1`, for which the activity change, less the hit threshold was 68.6% (active).
On to `O=C(N/N=C/c1cc([N+](=O)[O-])ccc1O)c1ccc(COc2ccc3c(c2)CCC3)o1`, for which the activity change, less the hit threshold is -47.5%.
For the compound `CCN(CC)C(=S)NC(=O)c1ccc(F)cc1`, the activity change, less the hit threshold is -10.2%.
Regarding `CC(=O)Oc1c(-c2ccco2)oc2ccccc2c1=O`, the activity change, less the hit threshold is 6.8% (active).
To `O=C1CC(C(=O)N2CCOCC2)C2(CCCCC2)O1` (centres undefined) belongs -22.9%; to `CC(C)CCNC(=O)CCc1nnc(Cc2c[nH]c3ccccc23)o1`, -15.1%.
Under `Cc1cc(-c2nnc(SCC(=O)Nc3ccc(C(F)(F)F)cc3)n2C)no1` stands -23.1%; under `Cc1ccc(Cc2c[nH]c(=S)s2)cc1`, 52.8% (active).
Consider `Cc1ccc(CC23CN4CCN(CC(C4)C2O)C3)c(C)c1` (centres undefined), for which the activity change, less the hit threshold was -8.4%.
For `Cn1c(=S)[nH]c2sc3c(c2c1=O)CCC(C(C)(C)C)C3` (centres undefined), the activity change, less the hit threshold was 70.3% (active).
As to `Cc1cc(C)n2nc(SCC(=O)NC3CCCCC3C)nc2n1` (centres undefined), the activity change, less the hit threshold was -30.3%.
Turning to `CCOC(=O)c1c(C)oc2cc(Br)c(OC)cc12`, the activity change, less the hit threshold is -14.7%.
As for `O=C(Nc1nc2c(F)cc(F)cc2s1)C1COc2ccccc2O1` (centres undefined), the activity change, less the hit threshold is -25.7%.
Under `O=C(CN1C(=O)S/C(=C\c2cccs2)C1=O)Nc1ccc(O)c(C(=O)O)c1` stands -14%; under `CC1CCN(C(=O)CSc2nnc(CNC(=O)c3ccco3)o2)CC1`, -12.8%; under `CC1(C)CC(NC(=O)c2ccc(Cl)cc2Cl)CC(C)(C)N1`, -23.3%.
`O=C(NC(C(=O)c1ccccc1)n1cnccc1=O)c1ccccc1` (centres undefined): the activity change, less the hit threshold was -8.7%.
`Cc1cc(C)cc(OCc2nnc(SCC(=O)Nc3ccccc3)o2)c1`: the activity change, less the hit threshold was -16.8%.
For `CCc1c(C)sc(NC(=O)CN2CCN(C(=O)c3ccco3)CC2)c1C(=O)OC`, the activity change, less the hit threshold is 16.7% (active).
Turning to `Cc1cc(C)c(Cn2c3ccccc3c3cnn(CC(=O)NCc4ccccn4)c(=O)c32)c(C)c1`, the activity change, less the hit threshold was -12.3%.
As for `O=C(CN1C(=O)S/C(=C\c2cc(Cl)c(O)c(Cl)c2)C1=O)Nc1ccccc1`, the activity change, less the hit threshold was -30.2%.
As for `O=C(NC(=S)N1CCN(c2ccc(C(F)(F)F)cc2[N+](=O)[O-])CC1)c1cccs1`, the activity change, less the hit threshold is 15.6% (active).
`O=[N+]([O-])c1ccc(CSc2nnc(SCc3ccc(Cl)cc3)s2)cc1`: the activity change, less the hit threshold was -10.9%.
As to `Cc1ccc(C(=O)NNC(=S)NC(=O)c2ccccc2)cc1`, the activity change, less the hit threshold is -25.9%.
To `COC(=O)Cn1c(=NC(=O)c2sc3ccccc3c2Cl)sc2cc(S(N)(=O)=O)ccc21` belongs -18.9%.
For `Cc1ccc(CNC(=O)c2ccc(CNc3c(N4CCCC4)c(=O)c3=O)cc2)cc1`, the activity change, less the hit threshold is -23.6%.
Under `O=C(NC(=S)Nc1ccccc1)c1ccc(Br)o1` stands 3.3% (active).
As for `CCCCCCCc1c(O)nc(SCC(=O)O)[nH]c1=O`, the activity change, less the hit threshold was -8.4%.
Take `Oc1c(N=NC(=S)Nc2ccccc2F)c2ccccc2n1Cc1cccc(Cl)c1`: the activity change, less the hit threshold is -13%.
To `C/C=C(\C)CN1CCN(c2cccc(C)c2C)CC1` belongs -16.9%; to `CC1CCC(n2c(=S)[nH]c3ccccc3c2=O)CC1` (centres undefined), 47.8% (active).
Regarding `O=C(O)CCCCCNc1nc(=S)[nH]c2ccccc12`, the activity change, less the hit threshold was -0.8%.
To `O=C(NC(=S)Nc1nc(-c2ccc(Br)cc2)cs1)c1ccco1` belongs -18.5%; to `Cn1c(=O)c2c(ncn2CC(=O)OCc2ccccc2)n(C)c1=O`, -14.2%; to `CN(C(=S)NC(=O)c1ccc(Cl)cc1)C1CCCCC1`, 4.8% (active).
In the case of `CCC(C)c1ccccc1NC(=O)C(C)NCCN(C)C` (centres undefined), the activity change, less the hit threshold is -17.2%.
With `O=c1[nH]n2c(=O)c3c([nH]c2c1N=Nc1ccccc1)CCC3`, the activity change, less the hit threshold is -11.6%.
As for `O=C(NCCCN1CCOCC1)c1ccc(CS(=O)(=O)Cc2ccccc2Cl)o1`, the activity change, less the hit threshold is -26.5%.
To `CC(C)(C)OC(=O)C(Cl)(C(=O)OC(C)(C)C)c1ccc2nnnn2n1` belongs -14.5%.
With `CC(C)(C)c1ccc(/C=N/NC(=S)Nc2cccnc2)cc1`, the activity change, less the hit threshold was -14%.
As for `CC1CCc2c(sc(NS(=O)(=O)c3ccccc3)c2C(=O)OC(C)C)C1` (centres undefined), the activity change, less the hit threshold is 8.2% (active).
Consider `Cc1ccc2nc(NC(=S)NC(=O)c3cccs3)sc2c1`, for which the activity change, less the hit threshold was 5.5% (active).
As to `O=C(O)C[C@H]1c2cc(F)ccc2S(=O)(=O)N1C1CCCCC1`, the activity change, less the hit threshold was -10.2%.

These data come from PubChem BioAssay AID1942 (Johns Hopkins Ion Channel Center, 2009).
